# Experiments:
# Assay in all cases: SELEX-seq (CSI, HT-SELEX, round 3); SELEX-seq: 1x PBS (10 mM phosphate, 137 mM NaCl, 2.7 mM KCl) pH 7.6, 2.5 mM DTT, 50 ng/ul poly dI-dC, 0.1% BSA, 50 nM biotinylated bZIP (1:3 with partner for heterodimers), 100 nM library, room temperature, 1 h, 3 rounds; high values mean tight binding
# Conditions in all cases: protein: recombinant;recombinant; copies: 1;1; dsDNA, one strand shown
# FOS;MAFB = FOS;MAFB (Homo sapiens;Homo sapiens, UniProt P01100;Q9Y5Q3 128-201;212-305, |)
# FOS;BATF2 = FOS;BATF2 (Homo sapiens;Homo sapiens, UniProt P01100;Q8N1L9 128-201;8-85, |)
# FOS;CREB3 = FOS;CREB3 (Homo sapiens;Homo sapiens, UniProt P01100;O43889 128-201;141-221, |)
# ATF5;CEBPE = target: T1, ATF5;CEBPE (Homo sapiens;Homo sapiens, UniProt Q9Y2D1;Q15744 199-275;195-267, |)
# T1 sequence 1: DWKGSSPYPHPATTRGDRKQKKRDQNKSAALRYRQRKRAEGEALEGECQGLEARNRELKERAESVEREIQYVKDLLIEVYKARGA
# T1 sequence 2: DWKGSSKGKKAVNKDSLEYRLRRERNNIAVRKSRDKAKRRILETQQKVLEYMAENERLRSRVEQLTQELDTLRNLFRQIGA
# ATF5;JUNB = target: T2, ATF5;JUNB (Homo sapiens;Homo sapiens, UniProt Q9Y2D1;P17275 199-275;259-332, |)
# T2 sequence 1: T1 sequence 1
# T2 sequence 2: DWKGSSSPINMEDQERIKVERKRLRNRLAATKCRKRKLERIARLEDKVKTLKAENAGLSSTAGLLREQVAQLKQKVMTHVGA
# ATF5;BATF = target: T3, ATF5;BATF (Homo sapiens;Homo sapiens, UniProt Q9Y2D1;Q16520 199-275;17-90, |)
# T3 sequence 1: T1 sequence 1
# T3 sequence 2: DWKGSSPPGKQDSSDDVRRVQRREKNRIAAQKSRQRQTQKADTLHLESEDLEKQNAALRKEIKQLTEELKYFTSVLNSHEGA
# ATF5;FOS = ATF5;FOS (Homo sapiens;Homo sapiens, UniProt Q9Y2D1;P01100 199-275;128-201, |)
# ATF5;CREB3L1 = target: T4, ATF5;CREB3L1 (Homo sapiens;Homo sapiens, UniProt Q9Y2D1;Q96BA8 199-275;281-358, |)
# T4 sequence 1: T1 sequence 1
# T4 sequence 2: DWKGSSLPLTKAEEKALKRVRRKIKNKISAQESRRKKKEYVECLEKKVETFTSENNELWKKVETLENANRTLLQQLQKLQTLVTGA
# ATF5;BATF2 = target: T5, ATF5;BATF2 (Homo sapiens;Homo sapiens, UniProt Q9Y2D1;Q8N1L9 199-275;8-85, |)
# T5 sequence 1: T1 sequence 1
# T5 sequence 2: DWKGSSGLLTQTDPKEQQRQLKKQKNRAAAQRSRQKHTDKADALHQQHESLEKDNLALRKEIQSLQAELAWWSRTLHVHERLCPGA
# ATF5;CREB3L3 = target: T6, ATF5;CREB3L3 (Homo sapiens;Homo sapiens, UniProt Q9Y2D1;Q68CJ9 199-275;234-311, |)
# T6 sequence 1: T1 sequence 1
# T6 sequence 2: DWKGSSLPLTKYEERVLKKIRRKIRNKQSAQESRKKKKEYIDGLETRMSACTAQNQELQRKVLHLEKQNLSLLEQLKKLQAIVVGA
# NFE2;MAFG = NFE2;MAFG (Homo sapiens;Homo sapiens, UniProt Q16621;O15525 221-337;25-124, |)
# NFIL3;NFIL3 = target: T7, NFIL3;NFIL3 (Homo sapiens;Homo sapiens, UniProt Q16649;Q16649 64-134;64-134, |)
# T7 sequence 1: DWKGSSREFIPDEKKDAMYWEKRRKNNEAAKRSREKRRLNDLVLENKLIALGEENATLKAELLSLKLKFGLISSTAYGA
# T7 sequence 2: T7 sequence 1
# MAFB;FOSL1 = MAFB;FOSL1 (Homo sapiens;Homo sapiens, UniProt Q9Y5Q3;P15407 212-305;96-169, |)
# MAFB;ATF5 = MAFB;ATF5 (Homo sapiens;Homo sapiens, UniProt Q9Y5Q3;Q9Y2D1 212-305;199-275, |)
# FOS;NFE2L1 = FOS;NFE2L1 (Homo sapiens;Homo sapiens, UniProt P01100;Q14494 128-201;609-725, |)
# FOS;CREB3L3 = FOS;CREB3L3 (Homo sapiens;Homo sapiens, UniProt P01100;Q68CJ9 128-201;234-311, |)
# NFE2L1;MAFG = NFE2L1;MAFG (Homo sapiens;Homo sapiens, UniProt Q14494;O15525 609-725;25-124, |)
# HLF;HLF = target: T8, HLF;HLF (Homo sapiens;Homo sapiens, UniProt Q16534;Q16534 216-293;216-293, |)
# T8 sequence 1: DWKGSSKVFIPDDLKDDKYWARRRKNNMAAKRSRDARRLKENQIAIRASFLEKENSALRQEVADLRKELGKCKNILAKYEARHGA
# T8 sequence 2: T8 sequence 1
# MAFG;MAFG = MAFG;MAFG (Homo sapiens;Homo sapiens, UniProt O15525;O15525 25-124;25-124, |)
# NFE2;NFE2 = target: T9, NFE2;NFE2 (Homo sapiens;Homo sapiens, UniProt Q16621;Q16621 221-337;221-337, |)
# T9 sequence 1: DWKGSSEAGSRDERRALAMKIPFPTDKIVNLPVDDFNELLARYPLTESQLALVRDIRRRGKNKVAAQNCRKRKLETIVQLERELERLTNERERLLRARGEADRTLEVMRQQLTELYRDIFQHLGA
# T9 sequence 2: T9 sequence 1
# Sequence of MAFB;FOSL1 (Q9Y5Q3 other isoform, or with tags, fused parts or gaps |, chain 1 of 2): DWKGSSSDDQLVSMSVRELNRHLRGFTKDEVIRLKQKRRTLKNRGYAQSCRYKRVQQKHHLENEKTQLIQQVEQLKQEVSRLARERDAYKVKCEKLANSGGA
# Sequence of MAFB;FOSL1 (P15407 other isoform, or with tags, fused parts or gaps |, chain 2 of 2): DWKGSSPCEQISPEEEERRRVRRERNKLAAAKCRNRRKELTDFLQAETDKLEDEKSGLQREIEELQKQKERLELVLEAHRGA
# Sequence of FOS;CREB3L3 (P01100 other isoform, or with tags, fused parts or gaps |, chain 1 of 2, one chain of several): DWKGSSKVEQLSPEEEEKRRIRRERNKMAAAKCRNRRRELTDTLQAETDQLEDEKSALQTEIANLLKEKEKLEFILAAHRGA
# Sequence of FOS;BATF2 (P01100 other isoform, or with tags, fused parts or gaps |): as the sequence (P01100 other isoform, or with tags, fused parts or gaps |, chain 1 of 2, one chain of several) above
# Sequence of ATF5;FOS (P01100 other isoform, or with tags, fused parts or gaps |): as the sequence (P01100 other isoform, or with tags, fused parts or gaps |, chain 1 of 2, one chain of several) above
# Sequence of FOS;CREB3 (P01100 other isoform, or with tags, fused parts or gaps |, chain 1 of 2): as the sequence (P01100 other isoform, or with tags, fused parts or gaps |, chain 1 of 2, one chain of several) above
# Sequence of FOS;CREB3 (O43889 other isoform, or with tags, fused parts or gaps |, chain 2 of 2): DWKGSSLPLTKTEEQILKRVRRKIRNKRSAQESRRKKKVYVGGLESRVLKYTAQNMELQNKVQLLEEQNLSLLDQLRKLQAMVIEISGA
# Sequence of FOS;MAFB (P01100 other isoform, or with tags, fused parts or gaps |, chain 1 of 2): as the sequence (P01100 other isoform, or with tags, fused parts or gaps |, chain 1 of 2, one chain of several) above
# Sequence of FOS;MAFB (Q9Y5Q3 other isoform, or with tags, fused parts or gaps |, chain 2 of 2): as the sequence (Q9Y5Q3 other isoform, or with tags, fused parts or gaps |, chain 1 of 2) above
# Sequence of FOS;NFE2L1 (P01100 other isoform, or with tags, fused parts or gaps |, chain 1 of 2): as the sequence (P01100 other isoform, or with tags, fused parts or gaps |, chain 1 of 2, one chain of several) above
# Sequence of FOS;NFE2L1 (Q14494 other isoform, or with tags, fused parts or gaps |, chain 2 of 2): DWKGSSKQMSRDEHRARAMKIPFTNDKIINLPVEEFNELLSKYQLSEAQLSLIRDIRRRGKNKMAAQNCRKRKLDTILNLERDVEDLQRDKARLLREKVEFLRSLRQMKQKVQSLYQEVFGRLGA
Sequence,binding signal (FOS;MAFB),binding signal (FOS;BATF2),binding signal (FOS;CREB3),binding signal (ATF5;CEBPE),binding signal (ATF5;JUNB),binding signal (ATF5;BATF),binding signal (ATF5;FOS),binding signal (ATF5;CREB3L1),binding signal (ATF5;BATF2),binding signal (ATF5;CREB3L3),binding signal (NFE2;MAFG),binding signal (NFIL3;NFIL3),binding signal (MAFB;FOSL1),binding signal (MAFB;ATF5),binding signal (FOS;NFE2L1),binding signal (FOS;CREB3L3),binding signal (NFE2L1;MAFG),binding signal (HLF;HLF),binding signal (MAFG;MAFG),binding signal (NFE2;NFE2)
CCTGACGTCA,0.0128 relative CSI intensity (max = 1),0.00375 relative CSI intensity (max = 1),0.0122 relative CSI intensity (max = 1),0.073 relative CSI intensity (max = 1),0.0543 relative CSI intensity (max = 1),0.0188 relative CSI intensity (max = 1),0.0125 relative CSI intensity (max = 1),0.00567 relative CSI intensity (max = 1),0.0163 relative CSI intensity (max = 1),0.00229 relative CSI intensity (max = 1),0.00227 relative CSI intensity (max = 1),0.00977 relative CSI intensity (max = 1),0.0285 relative CSI intensity (max = 1),0.0743 relative CSI intensity (max = 1),–,–,–,–,–,–
ATGATGCAAT,0.0246 relative CSI intensity (max = 1),–,0.00378 relative CSI intensity (max = 1),0.402 relative CSI intensity (max = 1),0.00145 relative CSI intensity (max = 1),0.00475 relative CSI intensity (max = 1),–,0.00221 relative CSI intensity (max = 1),0.02 relative CSI intensity (max = 1),–,0.0058 relative CSI intensity (max = 1),0.107 relative CSI intensity (max = 1),0.00125 relative CSI intensity (max = 1),0.00407 relative CSI intensity (max = 1),0.174 relative CSI intensity (max = 1),0.00314 relative CSI intensity (max = 1),0.00579 relative CSI intensity (max = 1),0.0587 relative CSI intensity (max = 1),0.00357 relative CSI intensity (max = 1),–
ATGACGTCAT,0.278 relative CSI intensity (max = 1),1 relative CSI intensity (max = 1),1 relative CSI intensity (max = 1),0.364 relative CSI intensity (max = 1),1 relative CSI intensity (max = 1),0.864 relative CSI intensity (max = 1),1 relative CSI intensity (max = 1),1 relative CSI intensity (max = 1),0.86 relative CSI intensity (max = 1),1 relative CSI intensity (max = 1),0.0346 relative CSI intensity (max = 1),0.344 relative CSI intensity (max = 1),0.196 relative CSI intensity (max = 1),0.148 relative CSI intensity (max = 1),0.472 relative CSI intensity (max = 1),0.751 relative CSI intensity (max = 1),0.0138 relative CSI intensity (max = 1),0.205 relative CSI intensity (max = 1),0.0131 relative CSI intensity (max = 1),0.112 relative CSI intensity (max = 1)
ATGACGCAAT,0.0613 relative CSI intensity (max = 1),0.00476 relative CSI intensity (max = 1),0.0275 relative CSI intensity (max = 1),0.245 relative CSI intensity (max = 1),0.00597 relative CSI intensity (max = 1),0.00602 relative CSI intensity (max = 1),0.024 relative CSI intensity (max = 1),–,0.0275 relative CSI intensity (max = 1),–,0.00814 relative CSI intensity (max = 1),0.224 relative CSI intensity (max = 1),0.00163 relative CSI intensity (max = 1),0.00342 relative CSI intensity (max = 1),0.49 relative CSI intensity (max = 1),0.00168 relative CSI intensity (max = 1),0.00759 relative CSI intensity (max = 1),0.245 relative CSI intensity (max = 1),–,0.0016 relative CSI intensity (max = 1)
ATGACGTAAT,0.0637 relative CSI intensity (max = 1),0.0531 relative CSI intensity (max = 1),–,0.189 relative CSI intensity (max = 1),0.0445 relative CSI intensity (max = 1),0.0375 relative CSI intensity (max = 1),0.00734 relative CSI intensity (max = 1),0.00877 relative CSI intensity (max = 1),0.174 relative CSI intensity (max = 1),0.00383 relative CSI intensity (max = 1),0.00855 relative CSI intensity (max = 1),0.7 relative CSI intensity (max = 1),0.00946 relative CSI intensity (max = 1),0.0179 relative CSI intensity (max = 1),0.12 relative CSI intensity (max = 1),0.0238 relative CSI intensity (max = 1),0.0021 relative CSI intensity (max = 1),0.728 relative CSI intensity (max = 1),0.0106 relative CSI intensity (max = 1),0.00452 relative CSI intensity (max = 1)
ATGACGGAAT,0.00352 relative CSI intensity (max = 1),–,0.0131 relative CSI intensity (max = 1),0.047 relative CSI intensity (max = 1),0.00218 relative CSI intensity (max = 1),–,0.0159 relative CSI intensity (max = 1),–,–,–,–,0.00935 relative CSI intensity (max = 1),–,–,0.00712 relative CSI intensity (max = 1),0.00582 relative CSI intensity (max = 1),0.00175 relative CSI intensity (max = 1),–,0.00454 relative CSI intensity (max = 1),–
